Where “and” joins values, the source holds several entries; their conditions need not be identical. Equal entries are not always repeated. For some assays here: Results with a measured potency or affinity are listed apart. Some compounds were tested as several samples or in several runs, with calls that do not always agree. Calls of active or inactive are those of the source. Unless noted, how the calls were made is not given here.

Assay [1] can be described thus: polyglutamine-triggered caspase-3 activation inhibitors, cell-based (AID 1583). Conditions: polyglutamine-induced caspase-3 activation, cell assay; stronger effect = higher value;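 tested at 10 µM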.
A short description of assay [2]: suppressors of polyQ aggregation in yeast, 75Q-TubU reporter (AID 1593). Conditions: Yeast 75Q polyglutamine aggregation reporter.
Assay [3] is described as follows: rescue of polyQ-huntingtin neuronal dysfunction in worms, whole organism, C. elegans mechanosensory neurons, N-terminal huntingtin (AID 1599). Conditions: touch response, stronger effect = higher value.
Assay [4] in a line: inhibitors of mitochondrial cytochrome c release, biochemical, purified mitochondria (AID 1603).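 Further: mouse liver mitochondria challenged with calcium chloride; signal normalized to the plate average as 100%.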 The conditions noted are these: stronger effect = lower value.
Assay [5] is described as follows: inhibitors of polyQ protein aggregation (AID 1604). The conditions noted are these: polyglutamine-induced protein aggregation inhibition assay; stronger effect = higher value; tested at 2.5 µM.
A short description of assay [6]: enhancers of glutamate uptake in motor neurons, MN-1 cell line (AID 1612).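 Further: tested at 1 µM final; 0% = mean of DMSO vehicle wells on each plate; positive means more glutamate uptake than control and negative means less.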 The conditions noted are these: MN-1 motor neuron cells, stronger effect = higher value.
Assay [7] in a line: suppressors of polyglutamine aggregation in yeast, 75Q-TubH (AID 1616). Conditions: S. cerevisiae 75Q-TubH polyglutamine aggregation suppression; stronger effect = higher value.
Assay [8] in a line: hESC survival regulators, cell-based (AID 493140).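 Further: cells exposed to compounds for four days before counting.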 Conditions: human embryonic stem cell survival screen; stronger effect = higher value.
For assay [9], the system named is Hepatitis C virus NS3 helicase. The assay is described as follows: HCV NS3 helicase inhibitors, primary screen, biochemical, fluorescence polarization, NIH Clinical Collection (AID 743270). The conditions noted are these: NS3 helicase binding to Cy5-dT15 DNA, stronger effect = higher value, concentration not given here.
Assay [10] concerns the target Single-stranded DNA-binding protein (Escherichia coli (strain K12)) (UniProt P0AGE0). The experiment in a line: E. coli SSB displacement from DNA, counter-screen for HCV NS3 helicase inhibitor project, biochemical, fluorescence polarization, NIH Clinical Collection (AID 743271; in the data active means inhibition above about 28%). Conditions: stronger effect = higher value, concentration not given here. In general terms: Counterscreens check selectivity or assay interference.

The nature of assay [11]: fluorescence interference in NS3h assay format, artefact control for HCV NS3 helicase inhibitor project, biochemical, NIH Clinical Collection (AID 743272).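 Further: HCV NS3 helicase with a Cy5 labelled single stranded DNA probe.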 The conditions noted are these: fluorescence interference counterscreen, stronger effect = lower value.
Assay [12] in a line: modulation of C. elegans fzo-1 (AID 1259413).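 Further: fzo-1 mutant C. elegans worms in liquid wells.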 The conditions noted are these: C. elegans fzo-1 modulator screen, mean read-out; stronger effect = higher value.
Assay [13] can be described thus: viability rescue of complex I mutant cybrids, primary screen, cell-based, galactose medium, ATP luminescence (AID 1645843;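 active means z-score of at least 1.8 in each of two replicates, scored against plate mean and spread of sample wells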;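 further: positive z means more ATP and so rescue of galactose-driven cybrid death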). The conditions noted are these: complex I mutant cybrid cells, 72 h, stronger effect = higher value.
For the next assay, the system named is F380Y/beta1. The assay is described as follows: modulators of BK channel variants, profiling panel, selectivity assay, cell-based, U2OS BacMam, thallium flux, beta subunits (AID 1259406;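 active means thallium flux through the channel raised or lowered by more than 3 SD from vehicle-only wells, actives on both sides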;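 further: initial slope of Thallos dye fluorescence rise after thallium is added; log ratio against the mean of 0.3% DMSO vehicle wells on the same plate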). The conditions noted are these: at 30 µM.
A further assay relates to F380Y/beta4. The description is as above. Conditions: at 30 µM.
In the next assay the test system is R275C/beta4. Described as above. The conditions noted are these: at 30 µM.
A further assay has as its system R275C/Slo1WT/beta2. The description is as above. The conditions noted are these: at 30 µM.
A short description of assay [14]: Cy5 fluorescence interference with SSB-bound oligo, artefact control for HCV NS3 helicase inhibitor project, biochemical, NIH Clinical Collection, E. coli SSB (AID 743268).
The nature of assay [15]: liver-stage malaria parasite growth inhibition, primary screen, cell-based, HepG2, luciferase luminescence, HepG2 viability (AID 624349; in the data active means parasite load remaining mostly below about 12%, no sharp cut-off; inactive means mostly above about 10%;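 further: 100% = mean of DMSO negative control wells on the same plate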). Conditions: P. berghei liver stage in HepG2, luciferase luminescence, concentration not given here; parasite load remaining: stronger effect = lower value; viability: measured here: HepG2 viability without parasites.

For orientation: inhibition means the drop in the measured response relative to a control, in per cent. For the compound `Cn1c(=O)c2[nH]cnc2n(C)c1=O`, the results for the inhibition in [1], in [9] and in [10] were 9.69%, 0.45% (inactive) and -2.76% (inactive), respectively. This compound also came in with a score in [2] of 1.11. In addition, the rescue above control in [3] was determined as 1.91. In addition, in [4], the cytochrome c release ratio is 0.95. The compound further came in with an inhibition of aggregation in assay [5] of 68.2%. Further, the glutamate uptake change in [6] is -19.2%. In addition, the aggregation suppression score in assay [7] came out at 0.779. Further, in assay [8], the survival was 4.08 (inactive) and 2.17 (inactive). Further, in [11], the fluorescence ratio was 1 (inactive). Moreover, the mean signal in [12] is 256 (inactive). Besides, in assay [13], the z-score is 0.425 (inactive) and 0.475 (inactive) and 0.2 (inactive). The log fold change Tl+ flux in the assay on F380Y/beta1 was 0.00494 (inactive); in the assay on F380Y/beta4, -0.00644 (inactive); in the assay with R275C/beta4, 0.0294 (inactive); in the assay with R275C/Slo1WT/beta2, 0.0554 (inactive).
In the case of `C[C@H]1C[C@@H]2[C@H]([C@@H](O)C[C@@]3(C)[C@H]2CC[C@]3(O)C(=O)CO)[C@@]2(C)C=CC(=O)C=C12`, the survival in [8] was 11.9 (inactive). For the same compound, the fluorescence ratio in [14] is 1.07 (inactive); in [11], 1.04 (inactive). For the same compound, the inhibition in [9] was -1.36% (inactive); in [10], 1.81% (inactive). Moreover, the mean signal in assay [12] was 290 (inactive). In assay [13], the z-score is -0.075 (inactive) and 0.335 (inactive). Also, the log fold change Tl+ flux in the assay on F380Y/beta1 was 0.0255 (inactive); in the assay with F380Y/beta4, -0.0167 (inactive); in the assay with R275C/beta4, -0.00754 (inactive); with R275C/Slo1WT/beta2, 0.0152 (inactive).
Usually viability stands for a read-out of living cells in per cent, often relative to untreated cells. As for `CC1=C(C(=O)O)N2C(=O)[C@@H](NC(=O)[C@H](N)c3ccccc3)[C@H]2SC1`, the survival in assay [8] was 10.4 (inactive). For the same compound, the parasite load remaining in assay [15] is 125% (inactive) and 69.1% (inactive) and 137% (inactive). The viability in assay [15] was 119% and 79.9% and 115%. Besides, the fluorescence ratio is 1.01 (inactive) in assay [14] and 0.97 (inactive) in assay [11]. The inhibition in assay [9] was 8.32% (inactive); in [10] it was 8.37% (inactive). Further, in assay [12], the mean signal is 265 (inactive). Further, the log fold change Tl+ flux with F380Y/beta1 was -0.0395 (inactive); in the assay with F380Y/beta4 it was -0.0677 (inactive); in the assay on R275C/beta4, -0.0153 (inactive); in the assay on R275C/Slo1WT/beta2, -0.0484 (inactive).
As for `c1ccc2c(CC3=NCCN3)cccc2c1`, the inhibition in [1] was 16.4%; in assay [9], -3.18% (inactive); in [10], -2.76% (inactive). The same compound had a score in assay [2] of 1.41. Also, the rescue above control in [3] is -1.7. Further, the cytochrome c release ratio in assay [4] was 1.14. For the same compound, the inhibition of aggregation in assay [5] came out at 79.6%. For the same compound, the glutamate uptake change in assay [6] is -6.49%. Besides, the aggregation suppression score in assay [7] amounted to 1.49. Besides, in assay [8], the survival was 12.7 (inactive). The results for the fluorescence ratio in assay [14] and in assay [11] were 1.03 (inactive) and 1.02 (inactive), respectively. In addition, in assay [12], the mean signal is 245 (inactive). In addition, the z-score in assay [13] is 0.47 (inactive) and 0.505 (inactive). Moreover, the log fold change Tl+ flux with F380Y/beta1 is 0.0282 (inactive); with F380Y/beta4, 0.0394 (inactive); in the assay with R275C/beta4, -0.0196 (inactive); in the assay with R275C/Slo1WT/beta2, -0.0172 (inactive).
Regarding `Cc1cccc(CN2CCN(C(c3ccccc3)c3ccc(Cl)cc3)CC2)c1` (configuration not stated), the values for the inhibition in assay [1], in [9] and in assay [10] were 7.71%, -3.18% (inactive) and 7.91% (inactive), respectively. The score in assay [2] was found to be 1.9. Besides, in assay [3], the rescue above control came to 1.73. The cytochrome c release ratio in [4] worked out at 0.33. The compound also showed an inhibition of aggregation in assay [5] of 63.4%. For the same compound, the glutamate uptake change in assay [6] came out at 17.6%. The aggregation suppression score in [7] amounted to 1.86. Moreover, in assay [8], the survival is 3.33 (inactive). Moreover, the fluorescence ratio in assay [14] is 0.1 (active); in [11] it was 0.96 (inactive). Further, in [12], the mean signal is 222 (inactive). Moreover, in assay [13], the z-score is -1.5 (inactive). Further, the log fold change Tl+ flux in the assay with F380Y/beta1 is -0.208 (active); with F380Y/beta4, -0.141 (active); in the assay with R275C/beta4 it was -0.091 (inactive); in the assay with R275C/Slo1WT/beta2, -0.00698 (inactive).
`COc1ccc([C@@H]2Sc3ccccc3N(CCN(C)C)C(=O)[C@@H]2OC(C)=O)cc1`: the survival in [8] was 19.4 (inactive). In addition, the fluorescence ratio in assay [14] was 0.95 (inactive); in assay [11], 0.98 (inactive). Besides, the inhibition in assay [9] was -3.18% (inactive); in [10] it was -2.76% (inactive). The mean signal in assay [12] was 243 (inactive). Besides, the log fold change Tl+ flux is 0.0592 (inactive) with F380Y/beta1, 0.0311 (inactive) with F380Y/beta4, 0.104 (inactive) with R275C/beta4 and 0.0487 (inactive) in the assay on R275C/Slo1WT/beta2.
With `CN(C)c1ccc(O)c2c1C[C@H]1C[C@H]3[C@H](N(C)C)C(=O)C(C(N)=O)=C(O)[C@@]3(O)C(=O)C1=C2O`, the inhibition in [1] was -8.86%; in assay [9], -8.64% (inactive); in assay [10], 0.29% (inactive). Besides, the score in assay [2] was 0.98. For the same compound, the rescue above control in [3] was 0. Besides, the cytochrome c release ratio in assay [4] was 0.25. The same compound registered an inhibition of aggregation in [5] of 88.9%. The glutamate uptake change in [6] was determined as 5.89%. For the same compound, the aggregation suppression score in assay [7] amounted to 0.425. The survival in assay [8] is 9.58 (inactive). For the same compound, the fluorescence ratio in assay [14] is 0.97 (inactive); in [11], 0.89 (inactive). In addition, the z-score in assay [13] was -1.26 (inactive) and 2.96 (active). The log fold change Tl+ flux was 0.00506 (inactive) in the assay with F380Y/beta1, 0.0112 (inactive) in the assay on F380Y/beta4, -0.0291 (inactive) with R275C/beta4 and -0.0415 (inactive) in the assay on R275C/Slo1WT/beta2.
`c1ccc(-c2ccc(C(c3ccccc3)n3ccnc3)cc2)cc1` (configuration not stated): the figures for the fluorescence ratio in [14] and in [11] were 1.01 (inactive) and 1.04 (inactive), respectively. Moreover, the inhibition in assay [9] is 12.3% (inactive); in assay [10] it was 8.37% (inactive). Also, in assay [12], the mean signal was 204 (inactive). In assay [13], the z-score is -1.87 (inactive) and -2.02 (inactive). In addition, the log fold change Tl+ flux in the assay on F380Y/beta1 is 0.00744 (inactive); in the assay with F380Y/beta4, 0.00227 (inactive); in the assay with R275C/beta4, -0.0228 (inactive); with R275C/Slo1WT/beta2, -0.0124 (inactive).
With `CCCCCCCCCCC[C@@H](C[C@@H]1OC(=O)[C@H]1CCCCCC)OC(=O)[C@H](CC(C)C)NC=O`, the parasite load remaining in [15] was 74.9% (inactive). The viability in assay [15] amounted to 74.1%. Besides, the fluorescence ratio in assay [14] is 1.04 (inactive); in assay [11] it was 0.95 (inactive). Besides, the figures for the inhibition in [9] and in assay [10] were -7.52% (inactive) and -0.1% (inactive), respectively. For the same compound, the mean signal in assay [12] is 258 (inactive). For the same compound, the z-score in assay [13] is 0.54 (inactive). Besides, the log fold change Tl+ flux in the assay on F380Y/beta1 was 0.0468 (inactive); with F380Y/beta4, 0.0138 (inactive); in the assay on R275C/beta4, -0.0426 (inactive); in the assay with R275C/Slo1WT/beta2 it was -0.00736 (inactive).
For `C[C@]12CCC(=O)C=C1CC[C@@H]1[C@@H]2[C@@H](O)C[C@@]2(C)[C@H]1CC[C@]2(O)C(=O)COC(=O)CCC(=O)O`, the parasite load remaining in assay [15] was 82.9% (inactive). In addition, the viability in [15] was found to be 105%. Also, the fluorescence ratio in assay [14] was 0.99 (inactive); in assay [11], 1 (inactive). Also, the inhibition was -1.36% (inactive) in assay [9] and -0.48% (inactive) in assay [10]. The mean signal in assay [12] is 257 (inactive). Further, in assay [13], the z-score is -0.315 (inactive). For the same compound, the log fold change Tl+ flux is -0.0186 (inactive) in the assay with F380Y/beta1, 0.0128 (inactive) in the assay with F380Y/beta4, -0.0484 (inactive) with R275C/beta4 and -0.0271 (inactive) in the assay with R275C/Slo1WT/beta2.

For the origin of these results see PubChem BioAssay.
